Columns and labels:
Assay in all cases: DAPPL (digital affinity profiling via proximity ligation, sequencing); 10 mM Tris-HCl pH 7.5, 50 mM NaCl, 1 mM DTT, 4% glycerol, room temperature, 30 min; GST-TFs on glutathione beads, 16-mer random dsDNA library, 0.1% formaldehyde crosslink after washing; high values mean tight binding
[1] = biological target: T1, FEV (Homo sapiens, UniProt Q99581 1-238); conditions: protein: recombinant; tags: N-terminal GST; dsDNA, one strand shown
T1 sequence: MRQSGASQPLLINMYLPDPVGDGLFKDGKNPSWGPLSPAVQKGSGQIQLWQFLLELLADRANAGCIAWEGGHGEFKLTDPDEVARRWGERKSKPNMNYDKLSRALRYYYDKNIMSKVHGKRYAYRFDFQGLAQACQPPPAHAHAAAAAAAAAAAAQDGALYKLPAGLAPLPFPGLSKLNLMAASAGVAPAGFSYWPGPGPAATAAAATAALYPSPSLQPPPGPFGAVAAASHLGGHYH
In short: (§1)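 Sequencing on an Illumina NextSeq500 followed washing, crosslinking with 0.1% formaldehyde, proximity ligation (BsaI/T4 ligase, 1 h, 37 °C) and PCR amplification of pools that had been incubated for 30 min at room temperature with 200 nmole of a random double-stranded 16-mer DNA library in Tris/NaCl/DTT/glycerol buffer. Each pool held DNA-barcoded human transcription factors, expressed in yeast as GST fusions and captured on glutathione beads, plus a tag-only sample. Binding signal is a hexamer's read frequency for a factor divided by its frequency in the tag-only sample.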

[2] = biological target: ETV5 (Homo sapiens, UniProt P41161 1-510); conditions: protein: recombinant; tags: N-terminal GST; dsDNA, one strand shown
In short: as §1

[3] = biological target: HSF1 (Homo sapiens, UniProt Q00613 1-529); conditions: protein: recombinant; tags: N-terminal GST; chain copies: 3; dsDNA, one strand shown
In short: as §1

[4] = biological target: T2, SPIC (Homo sapiens, UniProt Q8N5J4 1-248); conditions: protein: recombinant; tags: N-terminal GST; dsDNA, one strand shown
T2 sequence: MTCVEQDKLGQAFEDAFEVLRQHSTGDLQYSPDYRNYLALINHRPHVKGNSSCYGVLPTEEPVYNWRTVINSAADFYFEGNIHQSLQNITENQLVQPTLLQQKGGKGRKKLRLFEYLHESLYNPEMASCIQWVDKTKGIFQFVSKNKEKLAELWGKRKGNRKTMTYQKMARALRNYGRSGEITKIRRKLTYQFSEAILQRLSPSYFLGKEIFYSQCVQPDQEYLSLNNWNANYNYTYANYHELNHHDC
In short: as §1

[5] = biological target: ELF4 (Homo sapiens, UniProt Q99607 1-663); conditions: protein: recombinant; tags: N-terminal GST; dsDNA, one strand shown
In short: as §1

[6] = biological target: T3, ELK4 (Homo sapiens, UniProt P28324-2 1-405); conditions: protein: recombinant; tags: N-terminal GST; dsDNA, one strand shown
T3 sequence: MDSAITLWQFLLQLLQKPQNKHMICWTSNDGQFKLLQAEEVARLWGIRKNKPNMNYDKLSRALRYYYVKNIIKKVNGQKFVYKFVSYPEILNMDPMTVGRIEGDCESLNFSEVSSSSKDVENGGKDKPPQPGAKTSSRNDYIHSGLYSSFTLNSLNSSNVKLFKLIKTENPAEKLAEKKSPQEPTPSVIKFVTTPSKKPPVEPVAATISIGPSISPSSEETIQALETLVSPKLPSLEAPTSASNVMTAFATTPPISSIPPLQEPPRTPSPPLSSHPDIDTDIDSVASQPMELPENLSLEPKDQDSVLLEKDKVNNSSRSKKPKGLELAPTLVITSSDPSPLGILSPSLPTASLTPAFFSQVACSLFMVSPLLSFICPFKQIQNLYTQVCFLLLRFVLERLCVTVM
In short: as §1

[7] = biological target: T4, ETV2 (Homo sapiens, UniProt O00321 1-342); conditions: protein: recombinant; tags: N-terminal GST; dsDNA, one strand shown
T4 sequence: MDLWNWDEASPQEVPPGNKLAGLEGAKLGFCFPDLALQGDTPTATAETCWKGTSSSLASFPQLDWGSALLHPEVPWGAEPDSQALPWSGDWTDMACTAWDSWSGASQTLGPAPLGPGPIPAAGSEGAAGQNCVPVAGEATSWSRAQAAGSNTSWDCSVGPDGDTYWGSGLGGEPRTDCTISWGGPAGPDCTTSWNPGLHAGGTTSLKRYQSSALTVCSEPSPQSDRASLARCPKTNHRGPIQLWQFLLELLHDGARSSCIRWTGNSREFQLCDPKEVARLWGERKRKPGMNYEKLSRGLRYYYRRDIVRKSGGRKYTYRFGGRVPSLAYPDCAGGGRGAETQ
In short: as §1

[8] = biological target: T5, ELF3 (Homo sapiens, UniProt P78545 1-371); conditions: protein: recombinant; tags: N-terminal GST; dsDNA, one strand shown
T5 sequence: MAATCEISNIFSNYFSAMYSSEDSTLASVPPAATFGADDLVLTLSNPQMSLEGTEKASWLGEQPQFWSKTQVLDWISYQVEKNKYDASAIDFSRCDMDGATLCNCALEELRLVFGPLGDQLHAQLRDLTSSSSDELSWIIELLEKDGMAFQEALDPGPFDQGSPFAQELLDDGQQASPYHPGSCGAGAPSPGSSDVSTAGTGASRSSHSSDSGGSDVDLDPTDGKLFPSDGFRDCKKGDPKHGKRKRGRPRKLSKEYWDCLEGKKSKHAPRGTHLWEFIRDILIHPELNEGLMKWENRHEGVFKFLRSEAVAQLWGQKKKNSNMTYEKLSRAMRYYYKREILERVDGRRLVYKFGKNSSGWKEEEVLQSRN
In short: as §1

[9] = biological target: CRX (Homo sapiens, UniProt O43186 1-299); conditions: protein: recombinant; tags: N-terminal GST; dsDNA, one strand shown
In short: as §1

[10] = biological target: ETV1 (Homo sapiens, UniProt P50549 1-477); conditions: protein: recombinant; tags: N-terminal GST; dsDNA, one strand shown
In short: as §1

[11] = biological target: T6, ERF (Homo sapiens, UniProt P50548 1-548); conditions: protein: recombinant; tags: N-terminal GST; dsDNA, one strand shown
T6 sequence: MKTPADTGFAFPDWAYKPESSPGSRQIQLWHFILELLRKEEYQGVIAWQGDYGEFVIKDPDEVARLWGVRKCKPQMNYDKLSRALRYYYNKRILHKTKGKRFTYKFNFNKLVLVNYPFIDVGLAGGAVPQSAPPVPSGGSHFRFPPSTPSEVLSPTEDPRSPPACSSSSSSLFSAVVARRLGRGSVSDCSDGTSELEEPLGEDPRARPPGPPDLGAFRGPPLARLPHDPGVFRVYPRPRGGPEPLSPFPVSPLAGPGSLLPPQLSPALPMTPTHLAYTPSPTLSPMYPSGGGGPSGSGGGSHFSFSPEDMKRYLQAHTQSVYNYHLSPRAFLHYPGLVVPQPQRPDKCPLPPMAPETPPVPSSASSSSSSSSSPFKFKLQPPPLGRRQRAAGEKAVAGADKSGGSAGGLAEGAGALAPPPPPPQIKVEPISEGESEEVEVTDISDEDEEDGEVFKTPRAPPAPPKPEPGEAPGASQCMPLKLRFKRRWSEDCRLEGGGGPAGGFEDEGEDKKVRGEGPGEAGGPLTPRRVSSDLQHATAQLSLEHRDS
In short: as §1

[12] = biological target: T7, ETV3L (Homo sapiens, UniProt Q6ZN32 1-361); conditions: protein: recombinant; tags: N-terminal GST; dsDNA, one strand shown
T7 sequence: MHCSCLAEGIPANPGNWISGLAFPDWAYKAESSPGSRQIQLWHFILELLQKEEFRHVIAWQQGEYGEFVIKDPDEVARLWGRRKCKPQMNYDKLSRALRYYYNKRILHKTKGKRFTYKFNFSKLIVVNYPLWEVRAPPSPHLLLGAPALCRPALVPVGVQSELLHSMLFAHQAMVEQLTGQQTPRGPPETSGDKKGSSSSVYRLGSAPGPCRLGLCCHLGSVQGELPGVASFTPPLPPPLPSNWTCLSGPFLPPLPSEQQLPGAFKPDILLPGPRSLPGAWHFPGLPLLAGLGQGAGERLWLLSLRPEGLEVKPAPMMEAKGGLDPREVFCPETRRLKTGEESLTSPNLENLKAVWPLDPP
In short: as §1

[13] = biological target: T8, ETS2 (Homo sapiens, UniProt P15036 1-469); conditions: protein: recombinant; tags: N-terminal GST; dsDNA, one strand shown
T8 sequence: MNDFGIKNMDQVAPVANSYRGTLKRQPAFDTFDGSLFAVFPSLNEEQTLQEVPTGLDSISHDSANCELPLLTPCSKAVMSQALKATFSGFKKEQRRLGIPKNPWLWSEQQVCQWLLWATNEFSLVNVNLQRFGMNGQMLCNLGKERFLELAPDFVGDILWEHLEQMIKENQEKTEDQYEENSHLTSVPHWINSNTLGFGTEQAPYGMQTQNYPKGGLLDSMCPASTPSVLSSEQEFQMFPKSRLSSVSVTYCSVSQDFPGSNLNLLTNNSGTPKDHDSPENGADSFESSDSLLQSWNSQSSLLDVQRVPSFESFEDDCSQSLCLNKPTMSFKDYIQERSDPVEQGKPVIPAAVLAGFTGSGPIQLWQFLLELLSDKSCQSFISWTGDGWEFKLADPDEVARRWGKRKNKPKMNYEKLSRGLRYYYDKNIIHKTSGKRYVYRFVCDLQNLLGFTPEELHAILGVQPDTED
In short: as §1

[14] = biological target: T9, SPDEF (Homo sapiens, UniProt O95238 1-335); conditions: protein: recombinant; tags: N-terminal GST; dsDNA, one strand shown
T9 sequence: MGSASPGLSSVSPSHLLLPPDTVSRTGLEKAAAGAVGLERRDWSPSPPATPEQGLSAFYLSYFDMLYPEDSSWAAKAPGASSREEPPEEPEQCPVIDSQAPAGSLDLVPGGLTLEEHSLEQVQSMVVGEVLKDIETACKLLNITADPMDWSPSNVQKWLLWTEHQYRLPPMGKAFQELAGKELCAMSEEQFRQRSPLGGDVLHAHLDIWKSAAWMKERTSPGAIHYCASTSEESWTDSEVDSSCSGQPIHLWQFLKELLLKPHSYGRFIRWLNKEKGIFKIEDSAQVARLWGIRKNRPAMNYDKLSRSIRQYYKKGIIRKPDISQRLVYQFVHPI
In short: as §1

[15] = biological target: T10, ETV7 (Homo sapiens, UniProt Q9Y603 1-341); conditions: protein: recombinant; tags: N-terminal GST; dsDNA, one strand shown
T10 sequence: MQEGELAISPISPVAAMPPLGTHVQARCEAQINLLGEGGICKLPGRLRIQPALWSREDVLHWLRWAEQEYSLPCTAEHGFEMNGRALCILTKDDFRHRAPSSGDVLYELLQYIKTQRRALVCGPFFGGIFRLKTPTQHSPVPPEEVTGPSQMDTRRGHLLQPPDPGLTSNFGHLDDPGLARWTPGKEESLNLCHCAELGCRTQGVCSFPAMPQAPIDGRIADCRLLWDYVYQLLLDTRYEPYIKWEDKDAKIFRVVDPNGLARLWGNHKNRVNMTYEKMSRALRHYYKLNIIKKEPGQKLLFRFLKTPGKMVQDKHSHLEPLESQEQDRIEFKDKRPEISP
In short: as §1

[16] = biological target: T11, ELF5 (Homo sapiens, UniProt Q9UKW6-2 1-255); conditions: protein: recombinant; tags: N-terminal GST; dsDNA, one strand shown
T11 sequence: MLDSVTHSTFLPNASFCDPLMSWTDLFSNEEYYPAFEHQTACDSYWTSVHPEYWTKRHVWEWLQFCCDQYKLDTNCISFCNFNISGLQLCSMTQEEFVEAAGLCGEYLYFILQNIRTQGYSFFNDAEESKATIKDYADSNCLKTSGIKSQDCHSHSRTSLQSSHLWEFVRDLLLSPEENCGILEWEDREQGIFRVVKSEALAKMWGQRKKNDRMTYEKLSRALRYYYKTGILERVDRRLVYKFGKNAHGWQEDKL
In short: as §1

[17] = biological target: T12, ETV3 (Homo sapiens, UniProt P41162-2 1-143); conditions: protein: recombinant; tags: N-terminal GST; dsDNA, one strand shown
T12 sequence: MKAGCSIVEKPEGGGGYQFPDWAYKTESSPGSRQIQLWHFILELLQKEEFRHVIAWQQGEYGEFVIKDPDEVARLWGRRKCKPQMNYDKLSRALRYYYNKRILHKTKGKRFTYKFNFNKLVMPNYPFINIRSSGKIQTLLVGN
In short: as §1

[18] = biological target: ETV6 (Homo sapiens, UniProt P41212 1-452); conditions: protein: recombinant; tags: N-terminal GST; dsDNA, one strand shown
In short: as §1

Sequence of CRX (O43186 whole entry): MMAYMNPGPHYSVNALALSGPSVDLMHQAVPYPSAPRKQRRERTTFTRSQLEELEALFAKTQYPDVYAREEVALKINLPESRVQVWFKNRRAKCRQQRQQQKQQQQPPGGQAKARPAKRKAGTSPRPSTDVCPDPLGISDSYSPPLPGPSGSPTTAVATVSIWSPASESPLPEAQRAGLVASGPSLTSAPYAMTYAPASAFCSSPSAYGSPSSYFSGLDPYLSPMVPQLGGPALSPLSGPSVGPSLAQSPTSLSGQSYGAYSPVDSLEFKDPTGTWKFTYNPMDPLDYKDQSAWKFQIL
Sequence of ETV5 (P41161 whole entry): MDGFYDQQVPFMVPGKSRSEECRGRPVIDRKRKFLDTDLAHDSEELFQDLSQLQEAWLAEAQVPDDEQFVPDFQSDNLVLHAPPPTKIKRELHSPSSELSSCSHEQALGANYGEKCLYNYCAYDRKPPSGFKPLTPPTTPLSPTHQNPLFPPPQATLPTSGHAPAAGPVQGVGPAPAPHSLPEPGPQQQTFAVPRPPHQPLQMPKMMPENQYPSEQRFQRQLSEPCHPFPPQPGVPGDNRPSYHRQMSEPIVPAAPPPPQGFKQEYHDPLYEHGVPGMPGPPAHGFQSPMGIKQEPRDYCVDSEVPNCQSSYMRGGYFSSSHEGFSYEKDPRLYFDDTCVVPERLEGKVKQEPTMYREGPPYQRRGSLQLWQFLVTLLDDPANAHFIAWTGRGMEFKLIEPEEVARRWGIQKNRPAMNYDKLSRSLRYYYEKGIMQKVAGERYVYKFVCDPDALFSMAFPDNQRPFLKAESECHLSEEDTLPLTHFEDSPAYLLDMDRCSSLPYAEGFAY
Sequence of ELF4 (Q99607 whole entry): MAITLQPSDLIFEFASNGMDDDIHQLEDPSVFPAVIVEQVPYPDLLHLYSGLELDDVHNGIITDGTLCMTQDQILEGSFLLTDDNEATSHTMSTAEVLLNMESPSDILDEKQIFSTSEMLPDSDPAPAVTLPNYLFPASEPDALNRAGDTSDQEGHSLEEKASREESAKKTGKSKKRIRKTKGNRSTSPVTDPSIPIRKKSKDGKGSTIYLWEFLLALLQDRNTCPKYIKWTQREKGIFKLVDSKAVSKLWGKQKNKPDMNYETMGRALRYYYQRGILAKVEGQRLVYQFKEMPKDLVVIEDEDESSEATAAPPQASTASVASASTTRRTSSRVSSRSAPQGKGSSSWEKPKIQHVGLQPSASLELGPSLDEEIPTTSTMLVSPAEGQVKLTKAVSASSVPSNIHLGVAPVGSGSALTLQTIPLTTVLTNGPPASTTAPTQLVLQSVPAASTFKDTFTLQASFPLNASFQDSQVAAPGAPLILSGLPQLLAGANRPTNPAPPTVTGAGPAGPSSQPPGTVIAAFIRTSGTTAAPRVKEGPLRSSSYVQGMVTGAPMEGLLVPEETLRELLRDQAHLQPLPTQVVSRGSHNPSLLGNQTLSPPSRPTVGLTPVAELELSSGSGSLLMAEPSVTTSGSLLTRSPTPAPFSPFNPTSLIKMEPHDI
Sequence of HSF1 (Q00613 whole entry): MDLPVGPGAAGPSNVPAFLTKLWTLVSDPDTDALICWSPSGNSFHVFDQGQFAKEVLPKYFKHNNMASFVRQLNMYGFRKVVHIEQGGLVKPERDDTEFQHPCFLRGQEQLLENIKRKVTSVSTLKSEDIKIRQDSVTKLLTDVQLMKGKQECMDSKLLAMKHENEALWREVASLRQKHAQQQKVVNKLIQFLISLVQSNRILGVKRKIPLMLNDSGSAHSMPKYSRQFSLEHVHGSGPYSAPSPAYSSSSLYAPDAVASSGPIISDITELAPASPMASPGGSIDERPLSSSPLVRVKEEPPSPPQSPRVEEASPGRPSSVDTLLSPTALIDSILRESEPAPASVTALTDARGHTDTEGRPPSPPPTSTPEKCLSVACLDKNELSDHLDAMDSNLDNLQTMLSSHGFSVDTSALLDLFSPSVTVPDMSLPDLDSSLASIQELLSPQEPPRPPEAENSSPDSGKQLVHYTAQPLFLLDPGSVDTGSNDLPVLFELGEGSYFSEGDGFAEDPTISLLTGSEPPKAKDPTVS
Sequence of ETV1 (P50549 whole entry): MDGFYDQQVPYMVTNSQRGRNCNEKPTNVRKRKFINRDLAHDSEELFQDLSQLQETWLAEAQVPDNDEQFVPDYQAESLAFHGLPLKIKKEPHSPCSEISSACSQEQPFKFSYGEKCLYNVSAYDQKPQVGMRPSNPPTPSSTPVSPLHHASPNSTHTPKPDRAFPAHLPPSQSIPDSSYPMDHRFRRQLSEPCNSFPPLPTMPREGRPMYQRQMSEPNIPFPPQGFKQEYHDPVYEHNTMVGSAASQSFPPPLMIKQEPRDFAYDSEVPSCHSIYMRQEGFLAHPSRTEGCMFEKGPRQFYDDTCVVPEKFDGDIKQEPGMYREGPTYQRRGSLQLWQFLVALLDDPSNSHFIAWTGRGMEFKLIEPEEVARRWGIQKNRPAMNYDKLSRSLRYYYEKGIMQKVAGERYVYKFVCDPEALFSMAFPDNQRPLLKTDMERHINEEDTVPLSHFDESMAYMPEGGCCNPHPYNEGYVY
Sequence of ETV6 (P41212 whole entry): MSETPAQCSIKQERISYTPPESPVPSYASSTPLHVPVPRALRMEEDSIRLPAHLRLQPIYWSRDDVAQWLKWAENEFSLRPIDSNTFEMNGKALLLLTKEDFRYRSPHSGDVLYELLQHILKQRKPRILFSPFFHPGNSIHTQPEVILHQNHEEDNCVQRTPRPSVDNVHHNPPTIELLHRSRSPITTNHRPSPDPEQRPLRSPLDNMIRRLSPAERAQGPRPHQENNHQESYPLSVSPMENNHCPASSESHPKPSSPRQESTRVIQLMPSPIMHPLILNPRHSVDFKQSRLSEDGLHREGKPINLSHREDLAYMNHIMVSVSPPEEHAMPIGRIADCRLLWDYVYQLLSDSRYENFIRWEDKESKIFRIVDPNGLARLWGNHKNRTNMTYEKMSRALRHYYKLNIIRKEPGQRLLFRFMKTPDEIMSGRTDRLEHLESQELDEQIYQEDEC

CACCTT was tested, and the binding signal [1] was 1.31 fold enrichment (6-mer frequency, TF over GST control), the binding signal [2] was 1.18 fold enrichment (6-mer frequency, TF over GST control) and the binding signal [3] was 1.08 fold enrichment (6-mer frequency, TF over GST control). For the same sequence, the binding signal [4] was 1.2 fold enrichment (6-mer frequency, TF over GST control), the binding signal [5] was 1.37 fold enrichment (6-mer frequency, TF over GST control) and the binding signal [6] was 1.39 fold enrichment (6-mer frequency, TF over GST control). The binding signal [7] was 1.25 fold enrichment (6-mer frequency, TF over GST control), the binding signal [8] was 1.26 fold enrichment (6-mer frequency, TF over GST control) and the binding signal [9] was 1.1 fold enrichment (6-mer frequency, TF over GST control). For the same sequence, the binding signal [10] was 1.35 fold enrichment (6-mer frequency, TF over GST control), the binding signal [11] was 1.33 fold enrichment (6-mer frequency, TF over GST control) and the binding signal [12] was 1.14 fold enrichment (6-mer frequency, TF over GST control). The binding signal [13] was 1.24 fold enrichment (6-mer frequency, TF over GST control), the binding signal [14] was 1.31 fold enrichment (6-mer frequency, TF over GST control) and the binding signal [15] was 1.12 fold enrichment (6-mer frequency, TF over GST control). For the same sequence, the binding signal [16] was 1.21 fold enrichment (6-mer frequency, TF over GST control), the binding signal [17] was 1.31 fold enrichment (6-mer frequency, TF over GST control) and the binding signal [18] was 1.25 fold enrichment (6-mer frequency, TF over GST control).
